# High-throughput results deposited in PubChem by National Center for Advancing Translational Sciences (NCATS).
# An excerpt weighted towards active compounds, which were near 2.2% of everything screened.
# uPA surface inh – cell surface uPA generation inhibition; Potency, µM (top dose mostly 38.3 µM), inactives show top-dose activity change, negative = inhibition, actives largely listed as inhibitors; 0.31% of 330,000 active; cell surface uPA generation assay, qHTS; active = well fitted inhibition curve with a large enough effect; inconclusive = small, poorly fitted or top-dose-only effect; inactive = no such curve, though single readings can be large or run the other way; tested in mouse RAW 264.7 cells; also: potency is read from the fitted curve at half-maximal effect; % is scaled to controls: 0 for no effect and ±100 for the full control effect; nearly all actives have a fitted effect of over 55% in size
# CCT chaperon mod – changes cytosolic chaperonin activity; purified chaperonin ATPase assay, HTRF ADP detection, 30 min; activity change, % (concentration not given with the values), hits read low; 0.3% of 360,000 active; in the data active = activity change below about -30%; also: % is scaled to controls: 0 for no effect and ±100 for the full control effect
#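 First, chaperonin was dispensed at 40 nM or 20 nM final depending on batch activity. Next, compounds were pinned at 76 uM and ATP added at 10 uM. After 30 min at 37 °C, ADP detection reagents ran 30 min at ambient temperature.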
# HEK293 tox – cytotoxic in the GLP-1 receptor inverse agonist counter-screen; 0.13% of 410,000 active; HEK293 cAMP-luciferase reporter cells, luminescence, 24 h; Potency, µM (titrated, usually from 38.3 µM), for the others: at the highest dose activity change, negative = inhibition, usual class: inhibitors;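 also: loss of luciferase light is scored as toxicity; potency is read from the fitted curve at half-maximal effect; % is scaled to controls: 0 for no effect and ±100 for the full control effect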
#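 Quantitative HTS format, 1536 wells, 200 cells/uL seeded. Compounds: 23 nL, 24 h, 37 °C. Detection: luciferase reagent, luminescence at 12 min RT; decreased signal taken as cytotoxic.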
# GLP-1R inv ag – inverse agonists of human GLP-1 receptor. HEK293 GLP-1R CRE-luciferase, luminescence, 24 h; GLP-1R form is constitutively active. Potency, µM (top dose mostly 38.3 µM), for inactives: at the top dose activity change, negative = inhibition, actives largely listed as inhibitors. 1.6% of 410,000 active. P43220; also: potency is read from the fitted curve at half-maximal effect; % is scaled to controls: 0 for no effect and ±100 for the full control effect; nearly all actives have a fitted effect of over 55% in size
# Target sequence (P43220 whole entry, looked up): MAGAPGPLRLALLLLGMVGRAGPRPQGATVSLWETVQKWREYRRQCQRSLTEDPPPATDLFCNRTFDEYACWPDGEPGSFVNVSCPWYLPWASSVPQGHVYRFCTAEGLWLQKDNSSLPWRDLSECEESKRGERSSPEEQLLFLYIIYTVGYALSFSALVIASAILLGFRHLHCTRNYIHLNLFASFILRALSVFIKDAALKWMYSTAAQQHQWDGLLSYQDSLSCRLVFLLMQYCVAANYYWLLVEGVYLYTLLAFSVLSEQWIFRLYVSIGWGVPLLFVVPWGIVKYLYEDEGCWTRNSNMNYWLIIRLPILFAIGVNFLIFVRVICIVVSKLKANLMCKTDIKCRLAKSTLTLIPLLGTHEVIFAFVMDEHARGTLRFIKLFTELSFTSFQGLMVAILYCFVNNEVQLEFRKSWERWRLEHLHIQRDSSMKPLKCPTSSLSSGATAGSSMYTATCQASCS
#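 Cells are plated, allowed 12 hours at 37 deg C, then treated with compounds for 24 hr before luciferase detection reagent is added and luminescence is read after 12 min at room temperature. The HEK293 line carries constitutively active GLP-1R with a cAMP-responsive reporter.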
# GLP-1R agonist – activates the human GLP-1 receptor; AID 624172; HEK293 GLP-1R CRE-luciferase, luminescence, 4-6 h; cells express a hypersensitive GLP-1R form; 0.007% of 380,000 active; P43220; Potency, µM (doses to about 45.6 µM), for the others: top-dose activation, usual class: activators; also: potency is read from the fitted curve at half-maximal effect; % of control where 0% means no effect
# MmCpn inh – inhibitors of Methanococcus maripaludis chaperonin TRiC (MmCpn) | purified Mm-Cpn ATPase, ADP Transcreener TR-FRET | 0.031% of 330,000 active | Potency, µM (highest dose often 76.9 µM), without a hit: top-dose activity, negative = inhibition, most hits filed as inhibitors | AID 504842; also: potency is read from the fitted curve at half-maximal effect; % is scaled to controls: 0 for no effect and ±100 for the full control effect; nearly all actives have a fitted effect of over 80% in size
#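 25 nM Mm-CPN + cpd, 10 min 37°C; + 10 uM ATP, 30 min 37°C; buffer 30 mM Tris pH 7.4, 100 mM KCl, 5 mM MgCl2, 1 mM DTT; Transcreener ADP HTRF detection 30 min RT.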
# Active calls of the source: *; ? = inconclusive; . = no result given. Unless noted, calls follow the shape of the dose curve; as a rule, active = well fitted curve in the direction sought with a large enough effect; inconclusive = small, poorly fitted or top-dose-only effect, or another doubt; inactive = no such curve, though single readings can be large; an effect the other way counts as inactive or inconclusive.
SMILES,uPA surface inh,CCT chaperon mod,HEK293 tox,GLP-1R inv ag,GLP-1R agonist,MmCpn inh
O=c1oc2ccccc2n1Cc1ccccc1F,2%,-1,-16%,?,-1%,1%
CC1(C)C([N+](=O)[O-])C(c2ccc(F)cc2)NC(c2ccc(F)cc2)C1[N+](=O)[O-] (stereo not drawn),45%,2,25%,10µM*,-2%,2%
Cc1ccc(-n2ncc3c(NC4CCCC4)ncnc32)cc1,.,.,-12%,?,.,.
CN[C@H]1CCc2cc(OC)c(OC)c(OC)c2-c2ccc(N(C)CC(OC)OC)c(=O)cc21,3.5µM*,-1,?,?,12%,-3%
CCOc1cc(/C=N/Nc2nc(N3CCCCC3)nc(N3CCCCC3)n2)ccc1OC(=O)c1ccco1,13µM*,0,-16%,2%,-4%,0%
CCOc1ccccc1NS(=O)(=O)c1c(-c2ccc(C)cc2)csc1C(=O)OC,.,.,1%,11µM*,.,.
CC(=O)Nc1ccc(NC(=O)CSCc2ccccc2Cl)cc1,-1%,1,3%,2%,5%,.
N#Cc1c(-c2ccccc2)c(-c2ccccc2)nn(CC(=O)NNC(=O)Nc2ccc(Cl)cc2)c1=O,1%,2,-22%,10µM*,5%,0%
CC1CCC(O)C/C1=C\C=C1/CCCC2(C)C1CCC2C(C)/C=C/C(C)C(C)C (stereo not drawn),.,.,.,.,12%,.
COc1ccc(CCNC(=O)C(CC(C)C)N2Cc3ccccc3C2=O)c(OC)c1OC (stereo not drawn),.,.,-12%,-5%,.,.
O=C(/C=C/c1ccco1)Nc1ccc2nc3n(c(=O)c2c1)CCCC3,2µM*,-3,0%,117%,6%,-2%
COc1ccc2[nH]c3c(c2c1)CCN1C(=O)C(CC(=O)NCC24CC5CC(CC(C5)C2)C4)C[C@H](C(=O)N2CCOCC2)[C@@]31C (stereo partly drawn),?,-3,3%,?,0%,3%
O=C(O)c1cccc(COc2ccc3c(c2)CCC3)c1,-4%,-1,1%,?,-6%,1%
CCOc1ccccc1C(=O)NC1(C(F)(F)F)C(=O)Nc2c1c(=O)[nH]c(=O)n2-c1ccccc1 (stereo not drawn),.,.,-2%,-2%,.,.
CCC(C)n1c(SCc2ccc(C(C)(C)C)cc2)nc2ccsc2c1=O (stereo not drawn),.,.,20%,1%,.,.
O=C(N/N=C/C(Cl)=C/c1ccccc1)c1ccc2c(c1)OCO2,6.3µM*,0,-18%,?,-2%,0%
CC1=CC(C)(C)NC(=S)N1c1ccc(C)c(C)c1,7%,-2,11µM*,11µM*,4%,1%
Cc1ccc(S(=O)(=O)N2CCOCC2)cc1NC(=O)CNC(C)c1ccccc1 (stereo not drawn),-3%,-1,-2%,-14%,-6%,2%
CCOC(=O)c1sc(NC(=O)c2c(-c3ccccc3)c(-c3ccccc3)nn(C)c2=O)nc1C,.,.,-9%,-26%,.,.
CN1C2CCC1CC(NC(=O)CSCc1ccc(Cl)cc1Cl)C2 (stereo not drawn),0%,1,4%,7.1µM*,6%,-15%
C=C1CCC(O)C/C1=C/C=C1\CCC[C@]2(C)[C@@H]([C@H](C)/C=C/[C@H](C)C(C)C)CC[C@@H]12 (stereo partly drawn),.,.,.,.,17%,.
Cc1c(C(=O)Nc2nc3ccccc3[nH]2)oc2ccccc12,-5%,-2,?,?,8%,0%
COc1cccc2c1Oc1ncccc1N(C(=O)CCC(=O)NCc1ccc(OC(C)C)cc1)C2,.,.,5%,-4%,.,.
Cc1ccc(NC(=O)CN2C(=O)COc3ccc(S(=O)(=O)N4CCCCCC4)cc32)cc1Cl,.,.,-20%,?,.,.
CCOc1cc(CNC2CCCC2)cc(Cl)c1OCc1ccc(F)cc1,-15%,0,-13%,?,-1%,1%
SMILES,uPA surface inh,CCT chaperon mod,HEK293 tox,GLP-1R inv ag,GLP-1R agonist,MmCpn inh
COc1ccccc1CN(C)C(=O)C(c1ccccc1)c1ccccc1,-16%,0,?,13µM*,3%,1%
CSc1cccc(NC(=O)Cn2ncn3c(cc4ccccc43)c2=O)c1,.,.,-14%,-8%,.,.
COc1ccc(-c2cc(C(F)F)n3ncc(C(=O)N4CCN(C(=O)c5ccco5)CC4)c3n2)cc1,10µM*,-1,0%,-5%,0%,0%
CCN(CC)c1ccc(/C=C(\C#N)c2ccccn2)cc1,-16%,1,5%,?,1%,-4%
Cc1cccc(NC(=O)Cn2nc(C)c3nn(-c4ccc(Cl)cc4)c(C)c3c2=O)c1C,.,.,-1%,10%,.,.
CN(Cc1nc(-c2ccc(Cl)cc2)no1)C(=O)CCN1C(=O)[C@H]2CC=CC[C@H]2C1=O,-3%,3,1%,2µM*,4%,1%
COc1nnc(-c2ccc(N3CCCCC3)c(NC(=O)c3ccccc3Cl)c2)c2ccccc12,.,.,-11%,3.5µM*,.,.
COc1cccc(Nc2nnc(-c3cc4ccc(O)cc4oc3=O)s2)c1,.,.,39%,4%,.,.
CCN1C(=O)[C@H]2[C@@H](c3ccc(-c4cccc(Cl)c4)cc3)N[C@@](Cc3ccccc3)(C(=O)OC)[C@H]2C1=O,?,-3,6%,7.9µM*,-2%,-7%
CCc1ccc(-c2cc(C)no2)cc1S(=O)(=O)N1CCN(c2ccccc2OC)CC1,-2%,0,-2%,4.5µM*,-1%,-3%
CCc1nn(CC(=O)N(C)Cc2ccccc2)c(=O)c2cc3sccc3n12,.,.,-6%,1%,.,.
COc1ccc(-c2ocnc2C(=O)NCc2nn(-c3ccccc3)nc2C)cc1,-2%,-13,3%,10µM*,5%,-5%
S=C(N/N=C/c1ccccc1Cl)Nc1ccccc1,.,-2,4µM*,?,12%,-15%
Cc1cccc(NC(c2nnc(-c3ccccc3)o2)c2ccc(F)cc2Cl)c1C (stereo not drawn),.,.,10%,4%,.,.
Cc1ccc(C)n1-n1c(C)nc2sc3c(c2c1=O)CCCCC3,-2%,-4,-13%,11µM*,2%,-2%
S=C1NCCc2ccc(Cl)cc2C1c1ccccc1Cl (stereo not drawn),-3%,2,?,?,-2%,0%
